Assay [1] in a line: yeast TOR pathway RPL19A-GFP modulators, primary screen, cell-based, S. cerevisiae, multiplex flow cytometry (AID 1862; in the data active = percent of DMSO control GFP below about 86%;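 also: lower values mimic rapamycin by blocking the RPL19A rise seen in DMSO cells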). The following applies: S. cerevisiae RPL19A-GFP strain, flow cytometry fluorescence, 3 h; at 10 µM; stronger effect = lower value. A general note: Flow cytometry measures light scatter and fluorescence of single cells or particles in a stream.
Assay [2] in a line: modulators of MEP2-GFP levels in yeast, primary screen, S. cerevisiae, multiplex flow cytometry (AID 1867;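 active = GFP response, as percent of the DMSO control, above the screen-wide mean plus 3 SD, about 139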;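 also: median GFP channel fluorescence of barcode-gated MEP2-GFP cells measured by flow cytometry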). To be noted: S. cerevisiae MEP2-GFP strain, 3 h, at 10 µM, stronger effect = higher value, 100% means same as DMSO wells.
The nature of assay [3]: modulators of CIT2-GFP expression in yeast, primary screen, S. cerevisiae, GFP fusion, multiplex flow cytometry (AID 1870;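 active = percent response above a set limit, the screen-wide mean plus 3 SD, cut at about 130% in these data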;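 also: barcoded CIT2-GFP strain pooled with four other GFP strains with rapamycin as positive control; median GFP fluorescence per well over plate mean of DMSO wells so 100% = DMSO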). The following applies: 3 h, at 10 µM, stronger effect = higher value.
Assay [4] is described as follows: modulators of LAP4-GFP expression in yeast, primary screen, S. cerevisiae, multiplex flow cytometry (AID 1873;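 active = GFP signal, as percent of the solvent control, above the screen mean plus 3 SD, about 149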). To be noted: 3 h, at 10 µM, stronger effect = higher value.
The nature of assay [5]: modulators of AGP1-GFP expression in yeast TOR pathway, primary screen, cell-based, multiplex flow cytometry, S. cerevisiae (AID 1887;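 active = GFP signal above the screen-wide mean plus 3 SD, that is over about 124.5% of the solvent control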;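 also: AGP1-GFP fusion strain of S. cerevisiae within a five-strain barcoded multiplex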). The following applies: 3 h, at 10 µM, stronger effect = higher value.
A short description of assay [6]: inhibitors of CD8+ T cell-vesicle binding, pilot screen, LFA-1/ICAM-1 modulator project, MLPCN validation set, flow cytometry (AID 2523;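 active = response below a set limit, under 55% cells CD8-positive and vesicle-bound, and CD8 cells' 90th-percentile brightness under 279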;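 as to vesicle binding response: mean PE anti-B7-1 fluorescence of CD8+ cells relative to row control; 100% = QL9-loaded vesicles with DMSO vehicle in the same plate row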). To be noted: 2C mouse CD8+ T cells, at 7 µM, stronger effect = lower value; double positive events: measured here: CD8+/vesicle+ event percentage.
For assay [7], the target named is Integrin beta-1 (Homo sapiens) + Integrin alpha-4 (Homo sapiens) (UniProt P13612+P05556). The experiment in a line: inhibition of HUTS-21 binding to VLA-4, pilot screen, VLA-4 allosteric modulator project, U937 cells, HUTS-21 mAb, flow cytometry, validation set (AID 2674;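 active = inhibition above 50%, about 3 SD of the validation set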;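 also: antibody binding induced by the VLA-4 ligand LDV present at three times its Kd; 0% = LDV ligand with antibody and no compound and 100% = antibody without LDV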). The following applies: HUTS-21 LIBS mAb binding, at 6.7 µM, stronger effect = higher value, binding induced by LDV ligand.

Assay [8] is described as follows: superoxide lowering in aged yeast cells, pilot screen, validation compound set (AID 2706;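 active = superoxide response below 65% of plate, a cut near 3 SD across the whole screen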;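 also: yeast exposed to compound for one week at 30 degrees C before staining; 100% = mean of all compound wells on the same plate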). To be noted: S. cerevisiae aging, superoxide DHE fluorescence; at 10 µM; stronger effect = lower value.
Assay [9] has as its target Beta-adrenergic receptor kinase 1 (Homo sapiens) (UniProt P25098). The experiment in a line: GRK2 binders displacing RNA aptamer, biochemical, validation, human GRK2, bead flow cytometry (AID 488806;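 active = aptamer binding inhibition above 30%, about 3 SD of noise from non-fluorescent compounds; inactive = inhibition at or below 30%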). The following applies: bead-bound GRK2, FAM-aptamer displacement, at 10 µM, stronger effect = higher value.
Assay [10] addresses Beta-2 adrenergic receptor (Homo sapiens) (UniProt P07550). The experiment in a line: beta2AR agonists driving receptor internalization, pilot screen, cell-based, FAP fluorogen, flow cytometry, validation set (AID 504459;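 active = percent response above 42, roughly 3 SD of non-fluorescent test compounds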;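 also: agonist-driven loss of surface beta2AR via internalization measured by FAP dye flow cytometry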). The following applies: Am2.2-beta2AR cells, FAP surface receptor flow cytometry; at 10 µM; stronger effect = higher value.
In assay [11] the target is AP-2 complex subunit beta (Homo sapiens) (UniProt P63010). The experiment in a line: inhibitors of arrestin peptide binding to AP2, pilot screen, biochemical, validation set, GST-AP2 beads, flow cytometry (AID 504541;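 active = inhibition above 54%, about 3 SD of non-fluorescent compounds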;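 also: AP2 carries R879A mutation and is captured from E. coli lysate; bead-bound FITC arrestin peptide fluorescence measuring arrestin peptide binding to AP2; 0% = DMSO wells and 100% = excess unlabeled arrestin peptide control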). The following applies: FITC arrestin peptide, at 10 µM, stronger effect = higher value, AP2 beta2 appendage fragment, R879A mutant.
Assay [12] can be described thus: yeast V-ATPase proton transport modulators, S. cerevisiae, pHLuorin, HTS validation (AID 504600; in the data active = response above about 15%;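 also: plate controls were DMSO for no effect and reference compound for full effect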). The following applies: S. cerevisiae pHLuorin cytosolic pH, at 10 µM, stronger effect = higher value.
The test system of assay [13] is anti-desmoglein-3 scFv antibody binding to human DSG3. The assay can be described thus: inhibitors of anti-DSG3 scFv binding to DSG3, pilot screen, biochemical, validation compound set, bead-based, flow cytometry (AID 588368;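 active = binding below the plate cutoff, the plate median minus 3 SD, with a reading above zero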;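 also: signal is the median channel fluorescence of bead-bound GFP antibody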). The following applies: Protein G beads, DSG3-Fc, scFv-GFP binding, at 10 µM, stronger effect = lower value.
Assay [14] in a line: inhibitors of fungal efflux pumps CDR1, CDR2, MDR1, pilot screen, validation compound set, multiplex, phenotypic (AID 588506).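 Also: Nile Red retained in cells so higher fluorescence means more efflux inhibition; 0 = negative control wells and 1 = enniatin B 25 µM full block.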 The following applies: S. cerevisiae pump-expressing triplex, Nile Red efflux flow cytometry; at 10 µM; stronger effect = higher value; the pumps come from Candida albicans.
Assay [15] addresses ATP-binding cassette sub-family B member 6 (Homo sapiens) (UniProt Q9NP58). The assay can be described thus: ABCB6 transporter inhibitors, pilot screen, K562-ABCB6 cells, flow cytometry, validation set (AID 588550;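 active = inhibition above the screen-wide mean plus 3 SD, about 51%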;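 also: 0% = DMSO wells and 100% = benzethonium chloride 70 µM positive control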). To be noted: K562-ABCB6 porphyrin accumulation, 1 h, at 10 µM, stronger effect = higher value.
Assay [16] can be described thus: promoters of myeloid differentiation in arrested cells, primary screen, cell-based, GFP/MAC1 double positive, flow cytometry, validation set (AID 588685;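 active = differentiation response of at least 50%, scaled between solvent and reference control, from cells with both markers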;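 also: compound exposure lasts four days before antibody staining and flow analysis; 0% = DMSO wells and 100% = 5 µM fulvestrant positive control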). The following applies: ER-HoxA9 marrow cells, stronger effect = higher value, normalized: vehicle 0, fulvestrant 100.

Records with an inconclusive call do not appear. Active and inactive are the calls of the source.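 The calls were made as follows, unless noted: active = efflux inhibition above 0.42, the validation set average plus 4 SD; inconclusive = no clear call, values can overlap the other calls; inactive = the rest.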

Chain of Beta-2 adrenergic receptor (Homo sapiens) (P07550 whole entry, looked up): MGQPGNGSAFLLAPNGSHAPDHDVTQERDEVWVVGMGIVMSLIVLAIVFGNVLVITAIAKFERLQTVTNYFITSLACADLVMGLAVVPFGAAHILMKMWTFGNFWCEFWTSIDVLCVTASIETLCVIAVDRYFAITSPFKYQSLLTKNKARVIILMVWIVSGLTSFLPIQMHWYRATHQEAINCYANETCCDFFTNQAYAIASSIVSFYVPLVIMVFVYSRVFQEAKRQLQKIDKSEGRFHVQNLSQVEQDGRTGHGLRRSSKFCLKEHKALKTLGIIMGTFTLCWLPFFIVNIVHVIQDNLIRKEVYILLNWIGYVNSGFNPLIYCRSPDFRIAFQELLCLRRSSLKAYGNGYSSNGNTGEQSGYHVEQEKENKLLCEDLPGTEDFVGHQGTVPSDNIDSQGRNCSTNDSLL
Chain of ATP-binding cassette sub-family B member 6 (Homo sapiens) (Q9NP58 whole entry, looked up): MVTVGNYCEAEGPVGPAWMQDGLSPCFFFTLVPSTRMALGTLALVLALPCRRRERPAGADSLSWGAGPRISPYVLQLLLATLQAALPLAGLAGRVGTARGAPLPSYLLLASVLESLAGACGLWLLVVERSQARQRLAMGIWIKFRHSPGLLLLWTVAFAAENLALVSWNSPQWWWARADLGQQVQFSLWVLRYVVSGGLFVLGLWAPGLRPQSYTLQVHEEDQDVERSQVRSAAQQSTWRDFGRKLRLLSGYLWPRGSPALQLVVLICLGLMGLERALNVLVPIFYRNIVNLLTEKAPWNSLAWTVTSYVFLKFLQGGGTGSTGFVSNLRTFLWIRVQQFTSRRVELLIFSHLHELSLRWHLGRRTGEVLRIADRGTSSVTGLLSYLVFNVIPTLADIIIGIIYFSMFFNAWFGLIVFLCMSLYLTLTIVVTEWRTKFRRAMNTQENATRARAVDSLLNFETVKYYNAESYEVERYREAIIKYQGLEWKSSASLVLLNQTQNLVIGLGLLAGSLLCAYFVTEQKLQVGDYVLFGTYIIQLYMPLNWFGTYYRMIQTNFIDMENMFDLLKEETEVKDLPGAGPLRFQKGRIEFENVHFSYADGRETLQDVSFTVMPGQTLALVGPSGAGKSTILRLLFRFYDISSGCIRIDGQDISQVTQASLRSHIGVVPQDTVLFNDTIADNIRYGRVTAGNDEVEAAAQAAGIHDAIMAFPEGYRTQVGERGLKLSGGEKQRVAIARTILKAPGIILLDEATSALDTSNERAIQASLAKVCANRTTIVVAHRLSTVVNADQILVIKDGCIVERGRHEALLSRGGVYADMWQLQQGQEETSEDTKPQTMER
Chain of Beta-adrenergic receptor kinase 1 (Homo sapiens) (P25098 whole entry, looked up): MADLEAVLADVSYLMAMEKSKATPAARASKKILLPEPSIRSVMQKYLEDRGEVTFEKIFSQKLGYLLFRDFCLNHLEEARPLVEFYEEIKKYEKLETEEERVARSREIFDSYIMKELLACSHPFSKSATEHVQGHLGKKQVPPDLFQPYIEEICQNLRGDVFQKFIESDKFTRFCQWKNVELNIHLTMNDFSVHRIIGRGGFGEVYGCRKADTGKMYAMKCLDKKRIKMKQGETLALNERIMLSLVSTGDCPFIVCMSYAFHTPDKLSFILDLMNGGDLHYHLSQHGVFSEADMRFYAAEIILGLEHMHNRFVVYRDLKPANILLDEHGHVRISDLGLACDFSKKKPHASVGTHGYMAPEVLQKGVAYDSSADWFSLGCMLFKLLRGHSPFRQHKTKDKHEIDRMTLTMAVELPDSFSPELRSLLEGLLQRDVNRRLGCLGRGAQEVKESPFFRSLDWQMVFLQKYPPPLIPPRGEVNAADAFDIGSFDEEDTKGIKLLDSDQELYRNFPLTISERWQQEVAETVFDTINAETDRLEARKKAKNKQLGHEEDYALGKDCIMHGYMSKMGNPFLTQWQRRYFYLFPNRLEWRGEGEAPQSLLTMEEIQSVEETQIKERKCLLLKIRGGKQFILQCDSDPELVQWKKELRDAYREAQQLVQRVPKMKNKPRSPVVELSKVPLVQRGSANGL
Chain of AP-2 complex subunit beta (Homo sapiens) (P63010 whole entry, looked up, the tested form may be a part, one chain of several): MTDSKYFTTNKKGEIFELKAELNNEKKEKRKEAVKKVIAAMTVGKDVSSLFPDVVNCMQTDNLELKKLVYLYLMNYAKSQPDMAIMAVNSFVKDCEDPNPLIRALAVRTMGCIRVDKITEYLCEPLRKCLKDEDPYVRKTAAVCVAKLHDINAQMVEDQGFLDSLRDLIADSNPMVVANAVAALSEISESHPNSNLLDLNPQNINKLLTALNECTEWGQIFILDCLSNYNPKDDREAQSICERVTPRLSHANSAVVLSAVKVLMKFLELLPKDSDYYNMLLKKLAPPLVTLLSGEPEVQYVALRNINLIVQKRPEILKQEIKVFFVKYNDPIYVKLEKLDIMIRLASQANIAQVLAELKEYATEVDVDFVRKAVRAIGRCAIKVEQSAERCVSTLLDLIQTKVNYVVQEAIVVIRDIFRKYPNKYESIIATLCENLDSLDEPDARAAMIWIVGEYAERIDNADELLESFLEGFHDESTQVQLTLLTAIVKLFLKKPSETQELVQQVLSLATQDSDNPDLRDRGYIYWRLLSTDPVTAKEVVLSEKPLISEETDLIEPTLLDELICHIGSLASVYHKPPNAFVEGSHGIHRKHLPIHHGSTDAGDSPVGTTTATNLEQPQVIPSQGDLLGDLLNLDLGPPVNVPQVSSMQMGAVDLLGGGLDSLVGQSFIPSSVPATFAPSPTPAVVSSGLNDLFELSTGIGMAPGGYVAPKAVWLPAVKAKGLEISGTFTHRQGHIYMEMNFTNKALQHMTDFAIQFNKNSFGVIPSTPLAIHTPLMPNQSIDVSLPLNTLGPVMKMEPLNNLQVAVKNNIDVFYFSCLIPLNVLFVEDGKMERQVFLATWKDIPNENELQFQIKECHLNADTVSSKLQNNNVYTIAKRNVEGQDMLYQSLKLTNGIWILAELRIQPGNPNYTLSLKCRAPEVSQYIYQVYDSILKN
Chain of Integrin beta-1 (Homo sapiens) + Integrin alpha-4 (Homo sapiens) (P05556 whole entry, looked up): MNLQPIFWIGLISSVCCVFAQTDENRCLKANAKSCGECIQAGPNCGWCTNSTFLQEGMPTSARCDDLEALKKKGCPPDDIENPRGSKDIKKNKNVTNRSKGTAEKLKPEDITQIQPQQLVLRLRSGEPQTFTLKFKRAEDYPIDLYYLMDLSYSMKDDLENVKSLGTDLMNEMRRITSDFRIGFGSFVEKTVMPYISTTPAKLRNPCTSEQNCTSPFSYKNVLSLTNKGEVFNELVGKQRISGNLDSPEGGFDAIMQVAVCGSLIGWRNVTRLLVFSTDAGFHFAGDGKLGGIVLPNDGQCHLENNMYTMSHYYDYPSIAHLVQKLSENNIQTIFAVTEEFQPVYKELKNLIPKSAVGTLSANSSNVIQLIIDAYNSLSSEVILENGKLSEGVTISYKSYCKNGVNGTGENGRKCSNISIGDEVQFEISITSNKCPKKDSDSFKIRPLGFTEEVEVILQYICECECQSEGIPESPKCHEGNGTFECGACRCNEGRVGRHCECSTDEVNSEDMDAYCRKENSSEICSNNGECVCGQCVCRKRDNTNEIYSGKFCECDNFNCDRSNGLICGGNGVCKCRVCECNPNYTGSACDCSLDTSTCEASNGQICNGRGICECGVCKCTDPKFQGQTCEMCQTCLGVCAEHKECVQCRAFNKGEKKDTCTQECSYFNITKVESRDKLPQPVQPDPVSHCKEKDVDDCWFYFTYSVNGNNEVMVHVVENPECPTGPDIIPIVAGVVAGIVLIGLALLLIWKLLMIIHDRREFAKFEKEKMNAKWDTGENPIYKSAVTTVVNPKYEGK
Chain of Integrin beta-1 (Homo sapiens) + Integrin alpha-4 (Homo sapiens) (P13612 whole entry, looked up): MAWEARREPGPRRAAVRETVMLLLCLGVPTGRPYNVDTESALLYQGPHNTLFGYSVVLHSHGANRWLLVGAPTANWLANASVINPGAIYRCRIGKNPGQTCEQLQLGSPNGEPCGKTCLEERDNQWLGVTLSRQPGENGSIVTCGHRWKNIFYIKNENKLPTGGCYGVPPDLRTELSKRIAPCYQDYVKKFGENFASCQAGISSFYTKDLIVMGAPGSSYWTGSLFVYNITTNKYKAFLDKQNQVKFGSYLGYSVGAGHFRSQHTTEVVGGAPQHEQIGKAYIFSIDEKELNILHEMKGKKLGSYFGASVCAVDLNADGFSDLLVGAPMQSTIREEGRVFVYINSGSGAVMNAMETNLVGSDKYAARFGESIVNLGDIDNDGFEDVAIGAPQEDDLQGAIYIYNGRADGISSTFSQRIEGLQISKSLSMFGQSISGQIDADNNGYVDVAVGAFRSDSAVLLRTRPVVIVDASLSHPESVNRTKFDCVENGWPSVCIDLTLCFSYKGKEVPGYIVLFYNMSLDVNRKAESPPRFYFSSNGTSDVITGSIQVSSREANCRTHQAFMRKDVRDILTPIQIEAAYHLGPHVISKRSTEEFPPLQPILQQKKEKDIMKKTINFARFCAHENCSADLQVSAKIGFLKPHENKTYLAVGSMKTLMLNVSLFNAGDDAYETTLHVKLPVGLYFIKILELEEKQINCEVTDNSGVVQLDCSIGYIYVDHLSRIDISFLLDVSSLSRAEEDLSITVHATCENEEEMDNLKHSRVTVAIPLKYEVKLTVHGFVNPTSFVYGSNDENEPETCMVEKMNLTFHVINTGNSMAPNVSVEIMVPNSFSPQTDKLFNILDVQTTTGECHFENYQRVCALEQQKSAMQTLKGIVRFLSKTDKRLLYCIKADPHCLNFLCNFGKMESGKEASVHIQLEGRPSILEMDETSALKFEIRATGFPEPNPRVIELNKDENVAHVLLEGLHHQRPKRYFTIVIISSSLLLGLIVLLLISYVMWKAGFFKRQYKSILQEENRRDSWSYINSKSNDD

The inhibition is the relative decrease from the control value, in per cent. In the case of `COc1cc2c(cc1OC)/C(=C/c1ccc(Cl)cc1)C(=O)OC2`, in assay [1], the percent of DMSO control GFP was 87.8% (inactive). The GFP response vs DMSO is 108% (inactive) in [2] and 83.1% (inactive) in [4]. Moreover, the percent response of DMSO control in assay [3] is 95.2% (inactive). Besides, the GFP response, % of DMSO in assay [5] was 85.7% (inactive). Also, in assay [6], the double positive events stood at 63.9%. Also, the vesicle binding response in [6] was 155% (inactive). Further, the values for the inhibition in assay [7], in [11] and in [15] were -7.12% (inactive), 10.1% (inactive) and 1% (inactive), respectively. Moreover, the superoxide response (% of plate) in [8] is 95.8% (inactive). Further, in [9], the aptamer binding inhibition is 4% (inactive). Besides, the response in [10] was -8.94% (inactive); in assay [12], -2.13% (inactive). The binding (% of control) in [13] was 104% (inactive). Moreover, in assay [14], the efflux inhibition (fraction of control) is 0.3 (inactive). Further, the differentiation response in assay [16] was -2.46% (inactive).

With `COC(=O)[C@@H](N)CS`, the percent of DMSO control GFP in assay [1] was 102% (inactive). For the same compound, the GFP response vs DMSO in assay [2] was 102% (inactive); in assay [4], 95.1% (inactive). The percent response of DMSO control in assay [3] is 98.2% (inactive). The GFP response, % of DMSO in assay [5] was 103% (inactive). The compound further displayed a double positive events in assay [6] of 60.5%. In addition, the vesicle binding response in assay [6] was 61.8% (inactive). Also, the figures for the inhibition in [7], in assay [11] and in assay [15] were -3.18% (inactive), -20.1% (inactive) and 4% (inactive), respectively. Further, in [8], the superoxide response (% of plate) was 101% (inactive). The aptamer binding inhibition in assay [9] is 8% (inactive). For the same compound, the response in assay [10] was 15.2% (inactive); in assay [12], 0.91% (inactive). Besides, the binding (% of control) in assay [13] is 95.6% (inactive). The efflux inhibition (fraction of control) in assay [14] is 0.2 (inactive). For the same compound, the differentiation response in [16] was -3.4% (inactive).

Turning to `O=C(COc1ccc2c(-c3ccccc3)cc(=O)oc2c1)NCc1cccs1`, the percent of DMSO control GFP in assay [1] was 97.5% (inactive). Also, the GFP response vs DMSO in [2] is 96.6% (inactive); in [4], 102% (inactive). Also, the percent response of DMSO control in assay [3] is 85.4% (inactive). For the same compound, in assay [5], the GFP response, % of DMSO is 102% (inactive). The compound further had a double positive events in assay [6] of 64.6%. For the same compound, the vesicle binding response in assay [6] was 214% (inactive). In addition, the inhibition in assay [7] was -3.67% (inactive); in assay [11], 26.5% (inactive); in assay [15] it was 14% (inactive). In addition, the superoxide response (% of plate) in assay [8] was 92.2% (inactive). Also, the aptamer binding inhibition in assay [9] was -2% (inactive). Moreover, the response in assay [10] is -25.8% (inactive); in [12] it was -7% (inactive). Also, the binding (% of control) in assay [13] is 102% (inactive). The efflux inhibition (fraction of control) in assay [14] is 0.12 (inactive). In addition, in assay [16], the differentiation response was 6.83% (inactive).

Take `Nc1ccc2cn[nH]c2c1`: the percent of DMSO control GFP in assay [1] is 104% (inactive). Further, the GFP response vs DMSO in assay [2] is 97.7% (inactive); in assay [4], 101% (inactive). Besides, the percent response of DMSO control in assay [3] was 98.6% (inactive). Also, the GFP response, % of DMSO in [5] is 102% (inactive). In [6], this compound gave a double positive events of 60.8%. Also, the vesicle binding response in [6] was 109% (inactive). The inhibition is -3.77% (inactive) in assay [7], 0.32% (inactive) in assay [11] and 32% (inactive) in assay [15]. Also, in [8], the superoxide response (% of plate) is 109% (inactive). For the same compound, the aptamer binding inhibition in assay [9] is -1% (inactive). The results for the response in assay [10] and in [12] were 2.17% (inactive) and -2.55% (inactive), respectively. In addition, in assay [13], the binding (% of control) is 102% (inactive). In assay [14], the efflux inhibition (fraction of control) was 0.265 (inactive). For the same compound, the differentiation response in [16] is -16.3% (inactive).

For the origin of these results see PubChem BioAssay.
